About 4,500 (2.2%) of roughly 200,000 compounds were called active. Inconclusive results (about 12%) are left out. What follows is part of a selection rich in actives, with near analogues and random picks from the rest. Values without a mark were called inactive. Calls come from the whole dose curve; as a rule, active = well fitted inhibition curve with a large enough effect; inconclusive = small, poorly fitted or top-dose-only effect, or effect the other way; inactive = flat fitted curve, though single readings scatter.

The text below walks through data of PubChem BioAssay AID1476 (National Center for Advancing Translational Sciences (NCATS), 2009).
Potency is the fitted concentration of half-maximal effect.

In this experiment the target is Cruzipain (Trypanosoma cruzi) (UniProt P25779). The experiment can be described thus: qHTS Assay for Promiscuous and Specific Inhibitors of Cruzain (without detergent).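 For max response, negative = inhibition: plate controls were enzyme without inhibitor for no effect and buffer without enzyme for full effect.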 Note: nearly all actives have a fitted effect of over 40% in size. Particulars: purified cruzain, Z-FR-AMC fluorescence, no detergent. Summed up: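 Purified cruzain at 1.5 nM, pre-incubated 15 min with compound at room temperature in 100 mM sodium acetate pH 5.5, 5 mM DTT, 0.00005% Triton X-100. Reaction started with 2 uM Z-FR-AMC; AMC fluorescence increase over 60 s gives rate.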
Cruzipain (Trypanosoma cruzi), sequence (P25779 123-467 limits assumed): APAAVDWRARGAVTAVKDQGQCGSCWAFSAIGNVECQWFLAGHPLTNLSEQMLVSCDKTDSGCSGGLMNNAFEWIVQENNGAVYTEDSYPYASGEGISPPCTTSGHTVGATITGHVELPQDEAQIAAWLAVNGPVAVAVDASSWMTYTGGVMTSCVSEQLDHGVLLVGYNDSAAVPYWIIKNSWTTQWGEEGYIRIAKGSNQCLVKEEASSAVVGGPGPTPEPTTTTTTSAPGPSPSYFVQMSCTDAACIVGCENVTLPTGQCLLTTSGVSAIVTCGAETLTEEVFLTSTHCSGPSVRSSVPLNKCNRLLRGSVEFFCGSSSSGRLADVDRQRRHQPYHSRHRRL
In the case of `O=C(NCCCc1ccccc1)c1ccc2c(c1)sc1nc(-c3ccc(F)cc3)cn12`, the max response, negative = inhibition is 4.05%.

For the compound `Cc1cccc(NC(=O)Cn2c(=O)n(CCC(C)C)c(=O)c3cccnc32)c1`, the max response, negative = inhibition is -11.5%.

For `CCc1ccccc1NC(=O)CSc1nnc(-c2ccccc2)c(-c2ccccc2)n1`, the max response, negative = inhibition was -0.884%.

`Cc1ccc2onc(CC(=O)N3CCN(c4ccc(Cl)cc4)CC3)c2c1`: the max response, negative = inhibition is 7.92%.

As to `CCOc1ccccc1NC(=O)CCc1ccc(C)o1`, the max response, negative = inhibition was 8.1%.

With `O=C(CN1CCc2ccccc21)NC(c1ccccc1)c1ccccc1`, the Potency was 25.1 µM (active).

Consider `COc1cc(NS(=O)(=O)c2ccccc2)ccc1-n1nc(C)cc1C`, for which the max response, negative = inhibition was 4.04%.

`Cc1cccc(CSc2nc3ccncc3n2Cc2ccc(C(=O)O)cc2)c1`: the max response, negative = inhibition is -13.3%.

Take `CCOC(=O)c1sc(=S)n(-c2cccc(OC)c2)c1N`: the max response, negative = inhibition is -7.85%.

For the compound `CC(=O)c1ccc(N2CCN(c3nc4c(S(=O)(=O)c5ccccc5)nnn4c4ccc(Cl)cc34)CC2)cc1`, the max response, negative = inhibition was 0.808%.

In the case of `COC(=O)C(C)N(C#N)c1nc(C)nc(C)n1` (stereo not given), the max response, negative = inhibition was 1.82%.

`COc1ccc(S(=O)(=O)N2CCCC(C(=O)Nc3ccc(NC(=O)c4ccccn4)cc3)C2)cc1` (stereo not given): the max response, negative = inhibition is -11.4%.

Take `COc1ccc(Cl)cc1NC(=O)C(C)Sc1nc2c(c(=O)[nH]1)CCCC2` (stereo not given): the max response, negative = inhibition was -3.86%.

For the compound `Cc1ccc(-c2cc(C(=O)N/N=C/C=C/c3ccco3)c3ccccc3n2)cc1C`, the Potency was 25.1 µM (active).

Regarding `O=C(Nc1ccc(Cl)c(Cl)c1)N1CC=C(c2ccccc2)CC1`, the Potency was 31.6 µM (active).

For `COc1ccc(CN2C(=O)CC(Cc3ccc(C)cc3)C2=O)cc1OC` (stereo not given), the max response, negative = inhibition is -8.47%.

Consider `Cc1[nH]nc(-c2ccc(OCc3cnn(-c4ccccc4)c3)cc2O)c1Oc1ccc(Cl)cc1`, for which the Potency is 10 µM (active).

Regarding `CCC(=O)N1CCc2cc(CNS(=O)(=O)c3ccc(Br)s3)ccc21`, the max response, negative = inhibition was -2.98%.

`O=C(C(=O)N1CCc2ccccc2C1)N1CCc2ccccc2C1`: the max response, negative = inhibition was -0.495%.

For the compound `Cc1ccc(C)c(Cn2c(=O)n(CCC(=O)NCc3ccc4c(c3)OCO4)c(=O)c3sccc32)c1`, the max response, negative = inhibition was -5.68%.

Turning to `COc1ccc(Cn2ccnc2SCC(=O)NCc2ccco2)cc1`, the max response, negative = inhibition was -5.79%.

For the compound `COc1ccc(CCNC(=O)Cn2c(=O)n(-c3ccccc3)c(=O)c3c(C)c(C)sc32)cc1OC`, the max response, negative = inhibition is -8.34%.

Regarding `CCCn1c2ccccc2c2cnn(CC(=O)N3CCCC(C(=O)OCC)C3)c(=O)c21` (stereo not given), the max response, negative = inhibition was -0.857%.

For the compound `COc1ccc(CCNc2ncnc3onc(-c4ccc(Cl)cc4)c23)c(OC)c1`, the max response, negative = inhibition was -2.97%.

`CC(C)CC(=O)Nc1cc(C(F)(F)F)ccc1N1CCOCC1`: the max response, negative = inhibition is -0.397%.

For `O=C(CCc1nc(CN2CCN(S(=O)(=O)c3ccc(Br)cc3)CC2)no1)N1CCCCC1`, the max response, negative = inhibition is 27%.

For `COc1ccc(C(=O)Nc2ncc3c(n2)-c2ccccc2CC3)cc1`, the max response, negative = inhibition is -8%.

In the case of `CCOc1ccc(-n2c(SCC(=O)NCc3ccccc3)nc3n[nH]c(C)c3c2=N)cc1`, the max response, negative = inhibition is 6.06%.

With `CCCc1cc(=O)[nH]c(SCC(=O)OCc2ccccc2)n1`, the max response, negative = inhibition is -0.512%.

In the case of `Cc1ccc(-n2nc3ccc(NC(=O)/C=C/c4ccco4)cc3n2)cc1C`, the Potency was 12.6 µM (active).

For the compound `CSCCC(NS(=O)(=O)c1ccc2c(c1)oc(=O)n2C)C(=O)NCc1ccccc1` (stereo not given), the max response, negative = inhibition is -13%.

Take `COc1ccc(C(=O)Nc2ccc(-n3nncc3-c3ccccc3)cc2)cc1OC`: the max response, negative = inhibition is 25.3%.

In the case of `CC(CCCc1ccccc1)NC(=O)c1nn(-c2ccc(Cl)cc2)nc1CO` (stereo not given), the max response, negative = inhibition is 4.3%.

As for `O=C(Nc1ccc(N2C(=O)c3cccc4cccc(c34)C2=O)cc1)c1ccc(N2CCCCC2)c([N+](=O)[O-])c1`, the Potency is 7.94 µM (active).

For the compound `CC1=C(C(=O)OCc2ccc(C)cc2)C(c2ccccc2Cl)CC(=O)N1` (stereo not given), the max response, negative = inhibition is 4.48%.

Turning to `Cc1ccccc1OCc1nnc(SCC(=O)N2c3ccccc3Sc3ccc(Cl)cc32)o1`, the Potency is 12.6 µM (active).

Consider `Cc1c(Cl)cccc1NC(=O)C1CCCN(C(=O)c2cnn(-c3ccccc3)c2-n2cccc2)C1` (stereo not given), for which the max response, negative = inhibition is 17.7%.

In the case of `CCOCCn1ccc2c(OCC(=O)NCc3ccc(C)cc3)cccc2c1=O`, the max response, negative = inhibition is 4.16%.

Regarding `COc1ccccc1CSc1nc2ccccc2[nH]1`, the max response, negative = inhibition is 4.13%.

As to `COCCNc1ncnc2c1c(-c1ccccc1)cn2-c1ccc(C)c(Cl)c1`, the max response, negative = inhibition was 6.98%.

For `Cc1ccc(CCNC(=O)Cn2c(-c3cccs3)cc3cc(F)ccc32)cc1`, the Potency is 15.8 µM (active).

For the compound `Cc1ccc(-c2nn(CCC(=O)Nc3ccc(Cl)c(Cl)c3)c(=O)c3ccccc23)cc1`, the max response, negative = inhibition is -2.75%.

`Cc1ccc(Nc2c(-c3ccc(C)cc3)nc3cnccn23)cc1`: the max response, negative = inhibition is 5.6%.

`N#Cc1c(NC(=O)CSc2nc3ccccc3c(=O)n2Cc2ccco2)sc2c1CCCC2`: the Potency was 10 µM (active).

With `CC(Sc1nc2ccccc2c(=O)n1Cc1ccco1)C(=O)c1ccccc1` (stereo not given), the max response, negative = inhibition is -8.72%.

In the case of `CC(C)NC(=O)CSc1nnc(COc2ccccc2Cl)o1`, the max response, negative = inhibition was -5.33%.

For the compound `O=C(NCCOc1ccccc1)c1ccccc1`, the max response, negative = inhibition was -3.94%.

Consider `Cc1ccc(NC(=O)CSc2nnc3[nH]c(=O)cc(C)n23)cc1Cl`, for which the max response, negative = inhibition is -3.39%.

`COc1ccc(/C=N/NC(=O)c2ccc(Cl)cc2)cc1COC(C)=O`: the max response, negative = inhibition was 7.25%.

Take `CCc1ccc2c(c1)C1(NN=C(c3ccccc3)S1)C(=O)N2` (stereo not given): the max response, negative = inhibition is -24.1%.

As for `Cc1cc(C)c(C2C3=C(Nc4c2c(C)nn4-c2ccccn2)c2ccccc2C3=O)c(C)c1` (stereo not given), the Potency was 12.6 µM (active).

For `COc1ccc(OC)c(-n2nnc3c(sc4nc(C)c(Br)c(C)c43)c2=O)c1`, the max response, negative = inhibition was 15.9%.

On to `CN(CCCC(=O)Nc1nccs1)S(=O)(=O)c1ccc(Cl)cc1`, for which the max response, negative = inhibition was -7.25%.

With `CCCOC(=O)c1c(NC(=O)c2cc3nc(-c4ccc(OC)cc4)cc(C(F)(F)F)n3n2)sc2c1CCCC2`, the max response, negative = inhibition was 3.32%.

Turning to `Cc1ccc(-c2c3c(=O)n(C)c(=O)n(C)c3cn2-c2ccccc2O)cc1`, the max response, negative = inhibition is 12.7%.
